The record followed here is PubChem BioAssay (NCATS).

Assay [1] can be described thus: qHTS assay for small molecule agonists of the antioxidant response element (ARE) signaling pathway measured by Nrf2-dependant transcriptional activity (AID 720636; active means well fitted curve in the direction sought with a large enough effect in the repeat runs; an effect the other way counts as inactive or inconclusive;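 further: HepG2 cells with an ARE-driven luciferase reporter; % of control where 0% means no effect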). The method, boiled down:
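ONE-Glo luminescence, read 30 min after reagent addition at room temperature, reflected ARE reporter activity in HepG2 cells that had been incubated with compound for 16 hr at 37 C in 1% dialyzed FBS.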
(Quantitative high-throughput screening tests each substance at several concentrations.)

Assay [2] is described as follows: qHTS assay for small molecule antagonists of the retinoid-related orphan receptor gamma (ROR-gamma) signaling pathway - cell viability counter screen (AID 720652; active means well fitted curve in the direction sought with a large enough effect in the repeat runs; an effect the other way counts as inactive or inconclusive;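 further: CHO reporter cells with doxycycline-induced ROR-gamma expression; compound exposure lasted 16 hr before ATP read; on the % scale 0 is the no-effect control and ±100 the full control effect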). The procedure, abridged:
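CHO cells carrying TET-inducible ROR and RORE-luciferase reporter, plated 5 hr, then dosed with compound plus doxycycline. After 16 hr at 37 C, viability read as intracellular ATP by CellTiter-Glo luminescence.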

Assay [3] can be described thus: qHTS assay for small molecule agonists of the antioxidant response element (ARE) signaling pathway measured by Nrf2-dependant transcriptional activity - cell viability counter screen (AID 720653; active means well fitted curve in the direction sought with a large enough effect in the repeat runs; an effect the other way counts as inactive or inconclusive; further: on the % scale 0 is the no-effect control and ±100 the full control effect). The following applies: ARE-bla HepG2 viability, CellTiter-Glo ATP luminescence, 16 h; max response: stronger effect = lower value. The method, boiled down: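 ARE-bla HepG2 cells (2,000/well) rested 5 hrs at 37C/5% CO2, then exposed to compounds in DMSO for 16 hrs. Viability was read in the same wells as intracellular ATP by luminescence, 30 min at room temperature after reagent addition.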

The nature of assay [4]: qHTS Assay for Identifying Gametocytocidal Compounds (AID 743244).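 Further: on the % scale 0 is the no-effect control and ±100 the full control effect; actives lower the fluorescent signal which means gametocytes are killed.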 Particulars: P. falciparum 3D7 stage III-V gametocytes, alamarBlue, 72 h; max response: stronger effect = lower value. The procedure, abridged:
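Using 20,000 stage III–V 3D7 gametocytes per well, compounds were incubated 72 h under 37 °C/5% CO2. Viability was then assessed by 24 h alamarBlue reduction, measured fluorometrically at 525/598 nm.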

Assay [5] is described as follows: qHTS assay for cell viability of the p53RE-bla HCT-116 cell line (AID 743292). Further: on the % scale 0 is the no-effect control and ±100 the full control effect; nearly all actives have a fitted effect of over 55% in size. The method, boiled down: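 After plating at 4,000 cells per well and a 5 h rest at 37 C, HCT-116 cells carrying p53RE-bla received test chemicals in DMSO. Sixteen hours later at 37 C, CellTiter-Glo was added and luminescence recorded following 30 min at room temperature.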
Assay [6] can be described thus: qHTS assay for measurement of the activity of small molecule inhibitors on Zika virus induced Caspase-3 activity in human astrocytoma cells (AID 1224859). Further: potency means the concentration at half of the fitted maximal effect. The method, boiled down:
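Inhibition of Zika-induced caspase-3/7 activity: SNB-19 cells, 1 h compound pretreatment, ZIKV 2 FFU/cell for 6 h at 37 C, Caspase-Glo luminescence read-out.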

Assay [7] is described as follows: qHTS for Activators of Parkin Expression: LOPAC Validation Assay (NLuc Reporter) (AID 720572;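 further: 0% = DMSO and 100% = positive control compound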). The procedure, abridged: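 Neuronal line stably carrying a FLuc/NLuc coincidence reporter under the Parkin promoter, seeded 24 h, then dosed in 7-point series for 24 h at 37 C. NLuc luminescence read after FLuc; normalized to DMSO and positive control (100%).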
The nature of assay [8]: qHTS for Activators of Parkin Expression: LOPAC Validation Assay (FLuc Reporter) (AID 720573; further: potency means the concentration at half of the fitted maximal effect). The procedure, abridged: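 FLuc luminescence read-out from a neuronal line expressing a Parkin-promoter-driven coincidence reporter. Cells treated 24 h at 37 C, 5% CO2 with compounds at 7 concentrations; signal increase normalized to DMSO and positive control.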
Assay [9] has as its target T1, Hexokinase-4 (Homo sapiens) + Glucokinase regulatory protein (Homo sapiens) (UniProt P35557+Q14397). Nature of the assay: qHTS assay for inhibitors of recombinant human GCK-GKRP interaction: ADP-Glo assay (AID 743206).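 Further: plate controls were DMSO plus enzyme for no effect and no enzyme for full effect.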 The procedure, abridged:
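GST-GCK and FLAG-GKRP (15 nM each in the dispensed mix, with 2 uM S6P) react with 0.4 mM ATP and 5 mM glucose (final) in Hepes pH 7.6 for 60 min at room temperature. ADP is measured by ADP-Glo luminescence.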

Assay [10] has as its target T1, Hexokinase-4 (Homo sapiens) + Glucokinase regulatory protein (Homo sapiens). Nature of the assay: qHTS assay for inhibitors of recombinant human GCK-GKRP interaction: HTRF assay (AID 743207).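 Further: 0% = DMSO with GCK present and -100% = DMSO wells lacking GCK.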 The procedure, abridged:
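HTRF read-out (ex 320 nm; 615/665 nm emission) after 60 min RT equilibration of 5 nM GST-GCK, 5 nM FLAG-GKRP, 2 uM S6P, compound and anti-FLAG/anti-GST detection antibodies; signal normalized between DMSO wells with and without GCK.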

The target is the same in assay [11]. Nature of the assay: qHTS assay for inhibitors of recombinant human GCK-GKRP interaction: Diaphorase-coupled assay (AID 743205). The method, boiled down:
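Resorufin fluorescence (525/590 nm), read each minute over 30 min, reports GCK activity coupled via G6PDH and diaphorase. Reaction: 10 nM GST-GCK, 10 nM FLAG-GKRP, 5 mM glucose, 0.4 mM ATP, 0.15 mM NADP+, 0.1 mM resazurin.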

A short description of assay [12]: qHTS profiling of the MIPE4 collection as inhibitors of Plasmodium falciparum (3D7) proliferation (AID 743344; call rule not given here;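 further: scaled between DMSO vehicle wells and 0.29 µM artemisinin as full inhibition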). The following applies: P. falciparum 3D7 in erythrocytes, SYBR Green DNA fluorescence, 72 h; at 28.5 µM (top of the series). The procedure, abridged:
(§1)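 Erythrocytes infected with P. falciparum (0.3% parasitemia, 2.5% hematocrit) incubated with compounds 72 h at 37 C, 5% CO2. Lysis with saponin/Triton buffer containing SYBR Green I, overnight at room temperature in the dark; DNA fluorescence (485/535 nm) normalised to 0.29 uM artemisinin and DMSO.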

A short description of assay [13]: qHTS profiling of the MIPE4 collection as inhibitors of Plasmodium falciparum (DD2) proliferation (AID 743345; call rule not given here). The following applies: P. falciparum Dd2 in erythrocytes, SYBR Green DNA, 72 h; at 28.5 µM (top of the series). The procedure, abridged:
as §1

The nature of assay [14]: qHTS profiling of the MIPE4 collection as inhibitors of Plasmodium falciparum (DD2) proliferation (Rep 2) (AID 743346; call rule not given here). The following applies: P. falciparum Dd2 in erythrocytes, SYBR Green DNA, 72 h; at 28.5 µM (top of the series). The method, boiled down: as §1
The nature of assay [15]: qHTS profiling of the MIPE4 collection as inhibitors of Plasmodium falciparum (HB3) proliferation (AID 743347; call rule not given here;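 further: plate controls were DMSO vehicle wells for no effect and artemisinin wells for full effect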). The following applies: P. falciparum HB3 in erythrocytes, SYBR Green DNA, 72 h; at 28.5 µM (top of the series). The procedure, abridged:
as §1

Several values for one entry are separate records, joined by “and”; a condition that tells them apart may be missing. Identical values can stand only once. Inconclusive results are not listed. Activity calls are given as the source filed them. Unless noted, the call rests on the fitted dose curve; in most records, active means well fitted curve in the direction sought with a large enough effect; inconclusive means small, poorly fitted or top-dose-only effect, or another doubt; inactive means no such curve, though single readings can be large; an effect the other way counts as inactive or inconclusive.

T1 sequence (P35557 whole entry, looked up): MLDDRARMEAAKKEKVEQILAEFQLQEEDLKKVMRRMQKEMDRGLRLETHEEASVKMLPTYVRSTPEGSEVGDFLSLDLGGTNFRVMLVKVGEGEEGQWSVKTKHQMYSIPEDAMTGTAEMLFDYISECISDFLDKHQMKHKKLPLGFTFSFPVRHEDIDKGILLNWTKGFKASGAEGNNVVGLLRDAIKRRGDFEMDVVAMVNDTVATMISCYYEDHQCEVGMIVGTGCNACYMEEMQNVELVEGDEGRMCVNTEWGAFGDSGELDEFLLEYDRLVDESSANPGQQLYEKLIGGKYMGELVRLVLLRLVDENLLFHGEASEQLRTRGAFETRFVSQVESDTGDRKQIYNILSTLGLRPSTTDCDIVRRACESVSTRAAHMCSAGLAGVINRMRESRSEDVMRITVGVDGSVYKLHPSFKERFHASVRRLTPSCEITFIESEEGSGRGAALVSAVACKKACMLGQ
T1 sequence (Q14397 whole entry, looked up): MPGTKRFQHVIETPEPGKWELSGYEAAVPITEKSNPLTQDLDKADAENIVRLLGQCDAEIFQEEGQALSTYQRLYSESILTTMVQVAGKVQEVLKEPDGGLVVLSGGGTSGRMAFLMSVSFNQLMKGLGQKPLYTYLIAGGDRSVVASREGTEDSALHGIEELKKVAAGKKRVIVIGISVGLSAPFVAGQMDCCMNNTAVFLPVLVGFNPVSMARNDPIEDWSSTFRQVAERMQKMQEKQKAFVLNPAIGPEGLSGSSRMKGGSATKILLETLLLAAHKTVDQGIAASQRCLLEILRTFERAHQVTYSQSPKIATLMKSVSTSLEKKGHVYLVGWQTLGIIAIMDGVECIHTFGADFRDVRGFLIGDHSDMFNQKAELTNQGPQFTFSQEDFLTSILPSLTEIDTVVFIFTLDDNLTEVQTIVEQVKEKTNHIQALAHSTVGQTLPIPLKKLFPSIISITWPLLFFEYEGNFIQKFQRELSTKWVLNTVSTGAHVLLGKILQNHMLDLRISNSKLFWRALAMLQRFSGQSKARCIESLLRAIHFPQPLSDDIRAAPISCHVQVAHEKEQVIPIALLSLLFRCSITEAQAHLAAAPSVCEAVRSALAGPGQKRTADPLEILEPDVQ

Turning to `NCCO`, the Potency entry in [1], in [2], in assay [5] and in assay [6] was “inactive” each time. For the same compound, the max response in [3] was 3.76% (inactive); in assay [4], 6.49% (inactive).

Turning to `Cn1cc(C2=C(c3ccc(Cl)cc3Cl)C(=O)NC2=O)c2ccccc21`, the Potency result in assay [7], in assay [8], in assay [9], in assay [10] and in assay [6] was “inactive” each time. In [4], the max response is 6.65% (inactive).

Regarding `CCNC(=O)[C@H]1O[C@@H](n2cnc3c(N)nc(NCCc4ccc(CCC(=O)O)cc4)nc32)[C@H](O)[C@@H]1O`, the Potency entry in [7], in [8], in assay [9] and in assay [6] was “inactive” in each case. Moreover, in assay [11], the outcome was inactive. In addition, in assay [4], the max response was -4.57% (inactive).

For the compound `C[N+](C)(CCCCCC[N+](C)(C)CCCN1C(=O)c2cccc3cccc(c23)C1=O)CCCN1C(=O)c2cccc3cccc(c23)C1=O`, the Potency result in assay [7], in [8], in assay [9], in assay [10] and in [6] was “inactive” each time. Besides, the max response in assay [4] was -6.11% (inactive). Moreover, the parasite growth, % of DMSO control in assay [12] was 5.01%. The parasite growth remaining, % of DMSO control (lower = more inhibition) in assay [13] worked out at 5.17%. In assay [14], this compound had a parasite growth, % of control (lower = inhibition) of 6.76%. In assay [15], this compound gave a growth, % of control of 4.26%.

As to `COc1ccc(/C=C/C(=O)Nc2ccccc2C(=O)O)cc1OC`, the Potency entry in assay [8], in assay [9] and in [10] was “inactive” each time. For the same compound, the result in assay [11] was inactive. The max response in assay [4] is 46% (inactive) and -4.4% (inactive). Also, the Potency in [6] is 7.08 µM (active).

Turning to `CC1OC1P(=O)(O)O` (stereo not drawn), the Potency result in assay [7], in [8], in assay [9], in assay [10] and in [6] was “inactive” in each case.

As for `Cc1ccccc1CNc1ncnc2c1ncn2C1OC(CO)C(O)C1O` (stereo not drawn), the Potency result in assay [7], in assay [8], in assay [9], in [10] and in assay [6] was “inactive” in each case. The max response in assay [4] is 21.1% (inactive).

With `Nc1ncnc2c1c(I)cn2[C@@H]1C[C@H](N)[C@@H](O)[C@H]1O`, the Potency in [8] is 20.6 µM (active). The result in [11] was inactive. The Potency result in assay [9], in assay [10] and in [6] was “inactive” throughout. Further, the max response in [4] was 12.6% (inactive).

Take `CCCCCCCCCCCCCCCCCCNC(=O)OCC(COP(=O)([O-])OCC[n+]1ccsc1)OC` (stereo not drawn): the Potency result in assay [7], in assay [8], in assay [9], in assay [10] and in assay [6] was “inactive” in each case. Besides, the max response in assay [4] was 12.3% (inactive).

On to `Cc1ccc(C(=O)O[C@H](C(=O)O)[C@@H](OC(=O)c2ccc(C)cc2)C(=O)O)cc1` (tested in a mixture with another compound), for which the Potency result in assay [7], in assay [8], in [9] and in assay [6] was “inactive” throughout. Further, the outcome in assay [11] was inactive. Further, the max response in assay [4] was -5.55% (inactive).
